A selection: hits, their analogues and other compounds. The true share with any hit is near 0.67%.
GC-B act: GC-B (human) receptor activation; HEK293-GC-B cells, CNP EC30, cGMP TR-FRET; 0% at EC30 CNP, 100% saturating CNP; activation, % at 10 µM; actives 0.11% (n = 370,000); AID 1920062;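 active = activation at 10 µM reaching about 35% in either raw or pattern-adjusted values, limit read from the data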
CaV13 ICDI inh: Disruptors of the CACNA1D IQ motif to Ca2+-dependent inactivation inhibitor domain association, primary screening, Förster resonance energy transfer in intact living … | HEK cells, CFP/YFP FRET ICDI-IQ, plate reader, 10 min; percent FRET-ratio fall versus neutral wells | inhibition, % at 12.3 µM | actives 0.098% (n = 340,000);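 active = mean replicate inhibition of at least 30% and at least 1% of replicates passing that level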;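 note: 0% = median of the neutral control wells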
Rin1-Abl PPI inh: inhibitors of human Rin1-Abl protein interaction; P00519+Q13671; TR-FRET Rin1/Abl binding, biochemical; inhibition, % at 7.35 µM; actives 0.4% (n = 360,000); in the data active = inhibition above about 5%, passing the limit was not always enough
GC-A act: GC-A (human) enzyme activation | actives 0.14% (n = 370,000) | P16066 | HEK293 GC-A cells, cGMP TR-FRET, EC30 ANP; 0% at EC30 ANP, 100% saturating ANP | activation, % at 10 µM; in the data active = activation above about 40%
Rin1-Abl confirm: Rin1-Abl interaction inhibition confirmation. AID 602124. TR-FRET Rin1-Abl binding, purified proteins. shares compounds with Rin1-Abl PPI inh. inhibition, % at 7.35 µM. actives 49% (n = 1,300)
GFP quencher: counter-screen for Rin1-Abl inhibitors: GFP fluorescence quenchers; actives 8.5% (n = 1,300); shares compounds with Rin1-Abl PPI inh; inhibitors/quenchers counterscreen; AID 602125; inhibition, % at 6.75 µM;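 note: ABL1-eGFP fusion protein alone without its partner RIN1-SBP; 0% = protein with vehicle and 100% = wells lacking protein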
GFP quench DR: counter-screen for Rin1-Abl inhibitors: GFP quenchers, dose response | shares compounds with Rin1-Abl PPI inh | IC50, µM | GFP fluorescence interference/quenching counterscreen | 230 tested, under 10 active; call rule not given here;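 note: ABL1-eGFP fusion protein alone without its RIN1 binding partner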
An asterisk follows results filed as active. Cut-off read from the data, not from the text of the source, unless noted: active = inhibition above about 6.5%; inactive = the rest.

For CCCc1ncc(CN2CCC(C(=O)Nc3cccc(-c4cscn4)c3)CC2)cn1 the results were GC-B act -7, CaV13 ICDI inh -8, Rin1-Abl PPI inh 36*, GC-A act 2, Rin1-Abl confirm 19*, GFP quencher 0 and GFP quench DR >68.
`CCOc1ccc(NC(=O)CSc2nnc(-c3n[nH]c4c3CCC4)n2N)cc1` gave GC-B act -2 and GC-A act 0.
`CCN(c1ccccc1)S(=O)(=O)c1ccc(OC)c(NC(=O)CN(C)C)c1` gave GC-B act -8, CaV13 ICDI inh active, Rin1-Abl PPI inh 0 and GC-A act -8.
Screening CCOc1ccc2nc(N(CCN(C)C)C(=O)c3cc4ccccc4cc3OC)sc2c1 returned Rin1-Abl PPI inh 17*, Rin1-Abl confirm 17*, GFP quencher -2 and GFP quench DR >68.
COc1ccc(C)cc1N(CC(=O)Nc1ccc(S(=O)(=O)N2CCOCC2)cc1)S(C)(=O)=O was read as GC-B act 1, CaV13 ICDI inh -3, Rin1-Abl PPI inh 2 and GC-A act -1.
CCn1c(Cc2cccs2)nnc1SCC(=O)Nc1ccc(OCc2ccccc2)cc1 was read as GC-B act -12 and GC-A act 3.
For COc1ccc(NC(=O)N2CCCC2C(=O)NCc2ccc(F)cc2)cc1 (stereo not drawn) the results were GC-B act -1, Rin1-Abl PPI inh 3 and GC-A act -1.
O=C(c1cc(F)cc(F)c1)N1CCCC(c2nc(-c3cccs3)no2)C1 (stereo not drawn) was read as GC-B act -5 and GC-A act 0.
`O=c1[nH]n(CC2COC3(CCCCC3)O2)c(=O)c2ccccc12` (stereo not drawn) gave GC-B act -2, CaV13 ICDI inh -8, Rin1-Abl PPI inh 34*, GC-A act -1, Rin1-Abl confirm 27*, GFP quencher 0 and GFP quench DR >68.
COC(=O)[C@]12C[C@H](CC(=O)N3CCCCC3)C(=O)N(Cc3ccco3)C1=C[C@H](C(C)(C)C)O[C@@H]2C was read as GC-B act -14 and GC-A act -15.
C[C@H](CO)N1C[C@H](C)[C@@H](CN(C)Cc2ccc(-c3ccccc3)cc2)Oc2c(NS(=O)(=O)c3cccs3)cccc2C1=O was read as GC-B act 3, CaV13 ICDI inh -8, Rin1-Abl PPI inh 16*, GC-A act 5, Rin1-Abl confirm 16* and GFP quencher 0.
`COc1ccc(CC(=O)OCC(=O)NCc2ccccc2Cl)cc1OC` gave GC-B act -2, CaV13 ICDI inh -3, Rin1-Abl PPI inh 10*, GC-A act -5, Rin1-Abl confirm 3 and GFP quencher 0.
For COC(=O)C(N)Cc1ccc(O)c(O)c1 (stereo not drawn) the results were GC-B act 4, Rin1-Abl PPI inh 1 and GC-A act 4.
CCN1CCN(c2cc(C)c3cc(NC(=O)CCC(=O)Nc4ccc(OC)c(OC)c4)ccc3n2)CC1 was read as GC-B act 0, CaV13 ICDI inh -3, Rin1-Abl PPI inh 1 and GC-A act 4.
Screening CCOc1ccc(C(=O)Nc2nncs2)cc1OCC returned GC-B act 2, CaV13 ICDI inh -10, Rin1-Abl PPI inh -1 and GC-A act 2.
Screening COC(=O)C=CC(=NNc1ccccc1)c1ccccc1 returned GC-B act 2, CaV13 ICDI inh -7, Rin1-Abl PPI inh 9.1*, GC-A act 1, Rin1-Abl confirm -2 and GFP quencher -1.
O=c1[nH]c(Nc2ccccc2)cc2ccccc12 was read as GC-B act 0, CaV13 ICDI inh -4, Rin1-Abl PPI inh 5.6*, GC-A act -5, Rin1-Abl confirm 2 and GFP quencher -2.
O=c1c(O[C@@H]2O[C@H](CO)C(O)C2O)c(-c2ccc(O)c(O)c2)oc2cc(O)cc(O)c12 (stereo partly drawn) was read as Rin1-Abl PPI inh 7.

From PubChem BioAssay
